Key:
Assay in all cases: log2 ratio of Biotin-Ahx-Ub-VS probe labelling (fragment/DMSO); higher = less target engagement (more negative = stronger competition), active = hit call of the paper (q ≤ 0.05, log2 ratio ≤ -1)
Conditions in all cases: compound concentration: 200 uM; treatment time: 3 h
USP19 = biological target: T1, USP19 (UniProt O94966)
T1 sequence (whole entry): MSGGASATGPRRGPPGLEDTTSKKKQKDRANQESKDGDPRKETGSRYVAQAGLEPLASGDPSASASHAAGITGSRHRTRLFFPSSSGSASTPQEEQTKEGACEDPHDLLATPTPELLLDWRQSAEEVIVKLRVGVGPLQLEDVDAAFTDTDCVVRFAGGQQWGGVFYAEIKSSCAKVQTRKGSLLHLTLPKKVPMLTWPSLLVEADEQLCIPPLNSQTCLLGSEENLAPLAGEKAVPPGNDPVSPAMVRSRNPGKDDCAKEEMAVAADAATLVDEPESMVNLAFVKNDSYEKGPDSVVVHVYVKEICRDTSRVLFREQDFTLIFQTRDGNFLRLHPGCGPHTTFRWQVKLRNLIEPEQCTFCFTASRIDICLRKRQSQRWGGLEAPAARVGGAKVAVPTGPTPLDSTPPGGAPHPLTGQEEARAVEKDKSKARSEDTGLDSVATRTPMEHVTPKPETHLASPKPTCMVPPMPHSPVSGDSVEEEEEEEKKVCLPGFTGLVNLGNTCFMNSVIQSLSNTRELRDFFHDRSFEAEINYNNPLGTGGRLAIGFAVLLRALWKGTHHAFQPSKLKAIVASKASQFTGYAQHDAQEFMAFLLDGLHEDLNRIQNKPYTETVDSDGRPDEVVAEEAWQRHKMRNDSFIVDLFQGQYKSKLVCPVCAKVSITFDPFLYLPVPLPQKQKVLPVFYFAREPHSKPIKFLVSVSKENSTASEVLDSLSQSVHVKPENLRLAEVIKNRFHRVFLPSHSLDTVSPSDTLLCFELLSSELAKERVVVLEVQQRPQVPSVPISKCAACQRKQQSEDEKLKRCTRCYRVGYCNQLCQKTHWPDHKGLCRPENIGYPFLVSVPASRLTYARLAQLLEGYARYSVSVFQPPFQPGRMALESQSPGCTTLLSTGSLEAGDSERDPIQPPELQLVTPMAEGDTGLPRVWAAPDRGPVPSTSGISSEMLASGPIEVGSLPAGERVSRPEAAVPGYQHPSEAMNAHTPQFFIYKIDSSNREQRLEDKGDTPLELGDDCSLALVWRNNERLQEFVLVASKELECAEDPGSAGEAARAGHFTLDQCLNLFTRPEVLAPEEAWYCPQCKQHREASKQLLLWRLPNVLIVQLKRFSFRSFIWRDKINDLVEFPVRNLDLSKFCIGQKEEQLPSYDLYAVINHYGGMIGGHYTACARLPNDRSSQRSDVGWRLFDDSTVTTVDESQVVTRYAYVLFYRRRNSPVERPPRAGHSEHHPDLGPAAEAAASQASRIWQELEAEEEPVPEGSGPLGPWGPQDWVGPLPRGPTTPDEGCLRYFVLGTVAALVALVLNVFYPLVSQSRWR
Procedure, shortened: (§1)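 Labelling with Biotin-Ahx-Ub-VS (0.5 µM final, 1 h) followed a 3 h triplicate treatment of HEK293T lysate (495 µg per sample, Tris/CHAPS/IGEPAL buffer with protease inhibitors) with fragment at 200 µM or vehicle. Labelled DUBs were NeutrAvidin-enriched, digested with LysC and trypsin, and run by diaPASEF LC-MS/MS. The values, average log2 fragment/vehicle ratios by unpaired t-test, come from global-median-normalised Spectronaut label-free quantities. Proteins with ≥2 unique peptides were used.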

USP22 = biological target: T2, USP22 (UniProt Q9UPT9)
T2 sequence (whole entry): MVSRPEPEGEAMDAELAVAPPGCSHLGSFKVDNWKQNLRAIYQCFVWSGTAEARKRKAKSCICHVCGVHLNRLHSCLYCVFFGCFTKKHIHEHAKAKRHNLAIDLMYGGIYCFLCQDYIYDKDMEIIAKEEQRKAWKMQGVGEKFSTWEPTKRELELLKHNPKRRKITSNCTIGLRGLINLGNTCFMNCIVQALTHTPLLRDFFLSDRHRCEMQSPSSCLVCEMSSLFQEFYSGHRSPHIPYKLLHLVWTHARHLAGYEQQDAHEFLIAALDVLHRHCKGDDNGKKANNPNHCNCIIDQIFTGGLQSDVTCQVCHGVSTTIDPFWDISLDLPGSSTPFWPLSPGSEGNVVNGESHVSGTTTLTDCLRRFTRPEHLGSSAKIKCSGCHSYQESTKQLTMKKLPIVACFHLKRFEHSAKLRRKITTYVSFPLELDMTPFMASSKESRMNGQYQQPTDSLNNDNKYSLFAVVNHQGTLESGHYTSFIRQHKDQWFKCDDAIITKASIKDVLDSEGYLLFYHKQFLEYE
Procedure, shortened: as §1

USP24 = USP24 (UniProt Q9UPU5)
Procedure, shortened: as §1

USP25 = biological target: T3, USP25 (UniProt Q9UHP3)
T3 sequence (whole entry): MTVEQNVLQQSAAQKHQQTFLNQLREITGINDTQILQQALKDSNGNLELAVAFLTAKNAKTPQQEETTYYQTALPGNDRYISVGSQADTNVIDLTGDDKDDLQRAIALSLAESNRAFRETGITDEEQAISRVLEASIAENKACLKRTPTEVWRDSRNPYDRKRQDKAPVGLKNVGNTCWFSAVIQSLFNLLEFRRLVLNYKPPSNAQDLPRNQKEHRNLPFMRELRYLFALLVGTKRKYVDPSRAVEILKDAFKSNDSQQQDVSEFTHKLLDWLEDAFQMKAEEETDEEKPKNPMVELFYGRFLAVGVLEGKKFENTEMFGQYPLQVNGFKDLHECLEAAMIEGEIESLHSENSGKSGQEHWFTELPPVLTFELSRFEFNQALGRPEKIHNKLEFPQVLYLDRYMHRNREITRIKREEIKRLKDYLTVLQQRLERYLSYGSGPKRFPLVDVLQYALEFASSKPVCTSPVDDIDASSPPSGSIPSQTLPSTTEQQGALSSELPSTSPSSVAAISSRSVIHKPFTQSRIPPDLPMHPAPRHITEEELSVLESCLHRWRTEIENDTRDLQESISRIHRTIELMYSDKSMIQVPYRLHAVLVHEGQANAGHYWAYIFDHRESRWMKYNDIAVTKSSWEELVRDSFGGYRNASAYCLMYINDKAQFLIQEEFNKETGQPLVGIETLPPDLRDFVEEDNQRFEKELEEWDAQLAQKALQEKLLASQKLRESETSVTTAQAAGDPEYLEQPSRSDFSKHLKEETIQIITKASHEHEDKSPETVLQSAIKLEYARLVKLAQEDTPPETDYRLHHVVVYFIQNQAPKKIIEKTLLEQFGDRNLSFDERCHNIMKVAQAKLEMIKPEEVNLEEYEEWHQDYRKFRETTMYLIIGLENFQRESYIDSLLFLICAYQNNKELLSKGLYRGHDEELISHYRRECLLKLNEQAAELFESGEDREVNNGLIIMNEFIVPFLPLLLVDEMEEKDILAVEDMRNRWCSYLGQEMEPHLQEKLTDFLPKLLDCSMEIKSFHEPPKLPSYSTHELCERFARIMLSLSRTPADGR
Procedure, shortened: as §1

USP28 = biological target: T4, USP28 (UniProt Q96RU2)
T4 sequence (whole entry): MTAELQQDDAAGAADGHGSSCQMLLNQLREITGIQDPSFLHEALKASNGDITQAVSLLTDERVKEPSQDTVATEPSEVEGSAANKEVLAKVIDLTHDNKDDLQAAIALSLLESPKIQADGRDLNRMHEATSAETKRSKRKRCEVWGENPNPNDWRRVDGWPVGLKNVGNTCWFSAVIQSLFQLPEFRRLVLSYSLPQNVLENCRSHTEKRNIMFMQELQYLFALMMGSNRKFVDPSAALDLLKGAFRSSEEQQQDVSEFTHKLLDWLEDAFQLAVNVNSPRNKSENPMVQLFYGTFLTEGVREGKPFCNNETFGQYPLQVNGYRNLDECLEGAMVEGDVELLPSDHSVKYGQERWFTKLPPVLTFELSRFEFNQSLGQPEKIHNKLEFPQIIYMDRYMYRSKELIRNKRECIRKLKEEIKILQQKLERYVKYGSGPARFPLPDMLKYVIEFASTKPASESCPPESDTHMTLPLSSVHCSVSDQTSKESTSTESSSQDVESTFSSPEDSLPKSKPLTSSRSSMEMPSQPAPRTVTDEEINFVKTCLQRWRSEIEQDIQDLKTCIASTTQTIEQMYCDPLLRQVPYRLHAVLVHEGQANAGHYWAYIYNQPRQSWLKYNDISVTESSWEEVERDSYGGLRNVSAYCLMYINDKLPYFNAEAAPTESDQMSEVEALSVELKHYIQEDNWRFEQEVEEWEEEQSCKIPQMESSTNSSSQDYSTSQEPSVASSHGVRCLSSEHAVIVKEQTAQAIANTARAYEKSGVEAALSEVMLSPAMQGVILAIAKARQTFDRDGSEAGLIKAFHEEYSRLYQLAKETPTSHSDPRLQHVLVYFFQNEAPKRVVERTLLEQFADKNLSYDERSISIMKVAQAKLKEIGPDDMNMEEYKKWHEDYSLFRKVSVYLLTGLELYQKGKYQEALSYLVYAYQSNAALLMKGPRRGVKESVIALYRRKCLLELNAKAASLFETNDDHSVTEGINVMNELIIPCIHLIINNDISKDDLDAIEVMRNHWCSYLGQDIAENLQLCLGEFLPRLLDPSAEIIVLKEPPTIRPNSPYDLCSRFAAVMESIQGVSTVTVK
Procedure, shortened: as §1

Measured: log2 ratio of Biotin-Ahx-Ub-VS probe labelling

USP24, sequence (Q9UPU5 whole entry): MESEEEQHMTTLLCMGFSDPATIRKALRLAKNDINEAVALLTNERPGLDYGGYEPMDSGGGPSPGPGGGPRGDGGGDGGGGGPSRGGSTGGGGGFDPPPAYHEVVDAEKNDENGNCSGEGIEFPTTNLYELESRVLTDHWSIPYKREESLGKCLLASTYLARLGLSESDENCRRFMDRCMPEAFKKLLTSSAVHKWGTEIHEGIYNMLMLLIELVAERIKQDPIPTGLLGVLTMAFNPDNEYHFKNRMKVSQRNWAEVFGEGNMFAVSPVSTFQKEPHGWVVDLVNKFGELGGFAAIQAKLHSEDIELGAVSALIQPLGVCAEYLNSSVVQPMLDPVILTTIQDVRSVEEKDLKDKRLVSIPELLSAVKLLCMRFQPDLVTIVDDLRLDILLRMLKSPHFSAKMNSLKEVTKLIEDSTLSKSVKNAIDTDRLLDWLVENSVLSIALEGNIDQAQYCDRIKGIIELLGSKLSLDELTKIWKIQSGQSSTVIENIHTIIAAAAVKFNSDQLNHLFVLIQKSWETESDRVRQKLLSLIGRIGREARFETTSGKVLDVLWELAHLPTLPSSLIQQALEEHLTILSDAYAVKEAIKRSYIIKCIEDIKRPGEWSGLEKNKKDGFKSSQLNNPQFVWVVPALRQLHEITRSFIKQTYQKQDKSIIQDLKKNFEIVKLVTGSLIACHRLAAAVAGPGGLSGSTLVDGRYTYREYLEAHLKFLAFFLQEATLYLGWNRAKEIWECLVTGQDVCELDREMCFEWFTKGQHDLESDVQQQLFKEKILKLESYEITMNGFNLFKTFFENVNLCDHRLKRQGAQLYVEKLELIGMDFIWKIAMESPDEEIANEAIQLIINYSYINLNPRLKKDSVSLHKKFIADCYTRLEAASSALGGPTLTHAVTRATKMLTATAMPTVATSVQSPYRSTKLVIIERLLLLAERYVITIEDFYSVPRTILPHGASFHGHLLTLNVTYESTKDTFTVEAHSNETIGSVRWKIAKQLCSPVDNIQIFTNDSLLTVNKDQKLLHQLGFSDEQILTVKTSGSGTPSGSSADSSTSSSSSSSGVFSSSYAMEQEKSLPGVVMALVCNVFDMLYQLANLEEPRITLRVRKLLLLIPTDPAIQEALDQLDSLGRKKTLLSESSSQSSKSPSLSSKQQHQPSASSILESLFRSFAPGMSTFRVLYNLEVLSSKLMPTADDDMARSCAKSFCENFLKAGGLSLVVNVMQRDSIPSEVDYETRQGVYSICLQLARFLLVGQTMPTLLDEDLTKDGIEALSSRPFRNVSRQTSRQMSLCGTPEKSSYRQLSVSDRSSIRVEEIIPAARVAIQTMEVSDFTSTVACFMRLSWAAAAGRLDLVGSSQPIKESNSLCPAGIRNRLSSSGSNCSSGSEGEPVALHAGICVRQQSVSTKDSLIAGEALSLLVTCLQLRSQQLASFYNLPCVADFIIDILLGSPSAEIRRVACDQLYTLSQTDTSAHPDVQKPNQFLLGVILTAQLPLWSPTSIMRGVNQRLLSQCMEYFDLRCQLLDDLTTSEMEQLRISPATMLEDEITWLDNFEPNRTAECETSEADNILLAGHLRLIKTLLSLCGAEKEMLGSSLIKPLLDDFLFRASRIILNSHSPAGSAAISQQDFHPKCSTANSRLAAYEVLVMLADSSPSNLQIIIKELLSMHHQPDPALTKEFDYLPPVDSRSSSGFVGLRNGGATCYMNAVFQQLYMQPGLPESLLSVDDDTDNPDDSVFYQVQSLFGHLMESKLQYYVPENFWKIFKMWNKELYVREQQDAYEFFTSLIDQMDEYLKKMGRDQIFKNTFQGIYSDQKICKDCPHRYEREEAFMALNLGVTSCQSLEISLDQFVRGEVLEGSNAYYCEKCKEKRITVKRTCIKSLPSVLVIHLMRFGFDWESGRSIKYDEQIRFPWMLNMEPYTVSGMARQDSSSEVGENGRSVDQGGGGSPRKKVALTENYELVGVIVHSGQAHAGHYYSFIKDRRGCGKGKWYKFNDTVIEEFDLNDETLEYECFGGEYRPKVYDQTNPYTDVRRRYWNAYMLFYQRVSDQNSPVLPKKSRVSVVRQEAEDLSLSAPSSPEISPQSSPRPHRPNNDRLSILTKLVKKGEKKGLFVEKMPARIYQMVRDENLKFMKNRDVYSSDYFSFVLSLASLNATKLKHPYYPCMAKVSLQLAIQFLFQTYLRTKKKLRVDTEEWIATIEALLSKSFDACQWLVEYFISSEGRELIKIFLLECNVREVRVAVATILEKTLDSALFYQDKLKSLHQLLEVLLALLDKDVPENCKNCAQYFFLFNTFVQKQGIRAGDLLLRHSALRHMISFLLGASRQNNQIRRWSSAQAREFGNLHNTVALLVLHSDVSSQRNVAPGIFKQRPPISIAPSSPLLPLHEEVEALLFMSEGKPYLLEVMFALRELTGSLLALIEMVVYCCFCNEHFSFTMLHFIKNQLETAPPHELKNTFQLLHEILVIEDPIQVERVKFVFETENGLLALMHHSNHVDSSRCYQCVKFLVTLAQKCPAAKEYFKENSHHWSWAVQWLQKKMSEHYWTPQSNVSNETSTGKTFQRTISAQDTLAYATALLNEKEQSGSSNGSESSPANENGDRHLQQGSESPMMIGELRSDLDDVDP

Cc1cccn2cc(CCNC(=O)CCl)nc12.Cl
inactive: USP19 -0.279 | USP22 -0.0399 | USP24 -0.29 | USP25 -0.0777 | USP28 -0.334

Source: the supplement of paper PMC11732987, “Enantioselective OTUD7B fragment discovery through chemoproteomics screening and high-throughput optimisation” (Communications Chemistry, 2025)
